# Data as given in PubChem BioAssay (NCATS).
# Results filed as inconclusive are left out. Entries that show only a call come without a potency. Unmarked numbers belong to inactive results. Activity calls are given as the source filed them. Calls follow the shape of the dose curve; as a rule, active = well fitted inhibition curve with a large enough effect; inconclusive = small, poorly fitted or top-dose-only effect; inactive = no such curve, though single readings can be large or run the other way.
# How the values were obtained:
# [1] = test system: Zika virus NS2B-NS3 protease (unlinked complex); assay: Primary screen GU Rhodamine qHTS for Zika virus inhibitors: Unlinked NS2B-NS3 protease assay (AID 1347159); also: nearly all actives have a fitted effect of over 60% in size
# Outline: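 Noncovalent NS2B hydrophilic domain–NS3 protease domain complex (25 nM) preincubated 15 min at room temperature with compounds (up to 114 microM) in 10 mM Tris-HCl pH 8.0, 0.01% Tween 20; 1.5 microM Rhodamine110 substrate added, fluorescence change over 15 min fitted to Hill equation.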
# [2] = test system: Zika virus NS2B-NS3 protease (linked construct); assay: Primary screen NINDS Rhodamine qHTS for Zika virus inhibitors (AID 1347160); also: nearly all actives have a fitted effect of over 55% in size
# Outline: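 Purified linked NS2B-NS3 protease (NS2B hydrophilic domain joined to NS3 protease by flexible linker), 25 nM in 10 mM Tris-HCl pH 8.0, 0.01% Tween 20. Compounds titrated, 15 min preincubation at room temperature; 1.5 microM Rhodamine110 substrate, FITC fluorescence change over 15 min.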
# Potency is read from the fitted curve at half-maximal effect.
compound,measurement,setting,value
C=C[C@H]1[C@H](O[C@@H]2O[C@H](CO)[C@@H](O)[C@H](O)[C@H]2O)OC=C2C(=O)OCC[C@H]21,Potency,[1],inactive
same,Potency,[2],inactive
COCC1OC(=O)c2coc3c2C1(C)C1=C(C3=O)C2CCC(=O)C2(C)CC1O (stereo not given),Potency,[1],inactive
same,Potency,[2],inactive
C=C(CO)C(=O)O[C@H]1C/C(C)=C/CC/C(CO)=C/[C@H]2OC(=O)C(=C)[C@H]12,Potency,[1],inactive
same,Potency,[2],inactive
CCN1C[C@]2(COC(=O)c3ccccc3N3C(=O)C[C@H](C)C3=O)CC[C@H](OC)[C@@]34[C@@H]5C[C@H]6[C@H](OC)[C@@H]5[C@](O)(C[C@@H]6OC)[C@](O)([C@@H](OC)[C@H]23)[C@@H]14,Potency,[1],inactive
same,Potency,[2],inactive
COc1cc(C)[nH]c(=O)c1CNC(=O)c1c(C)n([C@H](C)C2CCOCC2)c2ccccc12,Potency,[1],inactive
same,Potency,[2],inactive
CCCCCCn1c(=O)c(C(=O)Nc2ccc(C(=O)OCCC)cc2)c(O)c2ccccc21,"activity change, negative = inhibition",[1],-4.23% [at 19.1 µM]
same,outcome,[2],inactive [at 10.7 µM]
C=CC(C)(O)CC/C=C(\C)C(=O)O[C@H]1[C@H](O)[C@@H](CO)O[C@@H](OC(=O)[C@]23CCC(C)(C)CC2C2=CCC4[C@@]5(C)CC[C@H](O[C@@H]6O[C@H](CO[C@@H]7OC[C@H](O)[C@H](O)[C@H]7O[C@@H]7OC[C@@H](O)[C@H](O)[C@H]7O)[C@@H](O)[C@H](O)[C@H]6O)C(C)(C)C5CC[C@@]4(C)[C@]2(C)CC3)[C@@H]1OC1OC(C)C(O[C@@H]2OC[C@@H](O)[C@H](O[C@@H]3OC[C@@H](O)[C@H](O)[C@H]3O)[C@H]2O)C(O)C1O (stereo not given in full),"activity change, negative = inhibition",[1],50.7% [at 19.1 µM]
same,"activity change, negative = inhibition",[2],33.2% [at 10.7 µM]
COC(=O)C1(C)CCC(O)C2(C)c3c(O)cc(C(C)C)cc3C(O)C(OC(C)=O)C12 (stereo not given),Potency,[1],inactive
same,Potency,[2],inactive
C[C@@]12C[C@@H](c3ccoc3)OC(=O)C1CC[C@]1(C)[C@H]2[C@H]2C=C[C@]1(O)C(=O)O2 (stereo not given in full),Potency,[1],inactive
same,Potency,[2],inactive
C[C@]12CC[C@H]3[C@@H]([C@H](O)CC4=CC(=O)CC[C@@]43C)[C@@H]1CC[C@@H]2O,Potency,[1],inactive
same,Potency,[2],inactive
CC(=O)OC1CC(O)C(C)(C)C2CC(OC(C)=O)C3(C)C(CCC4(C)C(c5ccoc5)C(=O)C5OC543)C12C (stereo not given),Potency,[1],inactive
same,Potency,[2],inactive
COC1C(O)C(OC2CCC3(C=O)C(CCC4C3CCC3(C)C(C5=CC(=O)OC5)CCC43O)C2)OC(C)C1OC1OC(CO)C(O)C(O)C1O (stereo not given),Potency,[1],inactive
same,Potency,[2],inactive
CC1=C2C(=O)C3[C@@H](CC=C4C[C@@H](O)CC[C@@]43C)[C@@H]2CC[C@]12O[C@@H]1C[C@H](C)CN[C@H]1[C@H]2C (stereo not given in full),Potency,[1],inactive
same,Potency,[2],inactive
CC(C)=C1CC[C@]23CO[C@H](C2)[C@@](O)(C(=O)O)CCC13 (stereo not given in full),Potency,[1],inactive
same,Potency,[2],inactive
N#CC(OC1OC(COC2OC(CO)C(O)C(O)C2O)C(O)C(O)C1O)c1ccccc1 (stereo not given),Potency,[1],inactive
same,Potency,[2],inactive
CC(C)(C)c1cc(C(C)(C)C)c2c(c1)C(O)(C(F)(F)F)C(=O)O2 (stereo not given),Potency,[1],7.94 µM (active)
same,Potency,[2],12.6 µM (active)
CN(C(=O)Cc1ccccc1)C(CN1CCCC1)c1ccccc1 (stereo not given),Potency,[1],inactive
same,Potency,[2],inactive
Cc1c(Cl)cccc1S(=O)(=O)Nc1nc(CC(=O)N2CCN(C)CC2)cs1,Potency,[1],inactive
same,Potency,[2],inactive
O=C(N1CCOCC1)N1CCN(c2ccc(Cl)cc2)CC1,Potency,[1],inactive
same,Potency,[2],inactive
CCC(C)(C#N)O[C@@H]1O[C@H](CO)[C@@H](O)[C@H](O)[C@H]1O (stereo not given in full),Potency,[1],inactive
same,Potency,[2],inactive
COC1CC(=O)C23C(=O)NC(CC(C)C)C2C(C)=C(C)C(OO)C3/C=C(\C)CCC(O)C1O (stereo not given),Potency,[1],inactive
same,Potency,[2],inactive
C=C1[C@@H]2CC[C@@]3(C)[C@H](c4ccoc4)OC(=O)C[C@]13O[C@H]1CC(=O)C(C)(C)[C@H](C(OC(C)=O)C(=O)OC)[C@]12C (stereo not given in full),Potency,[1],inactive
same,Potency,[2],inactive
C[C@H]1C(=O)O[C@H]2[C@H](O)[C@]34C5OC(=O)[C@]3(O[C@@H]3OC(=O)[C@H](O)C34[C@H](C(C)(C)C)[C@H]5O)C12O (stereo not given in full),Potency,[1],inactive
same,Potency,[2],inactive
CCN1C[C@]2(OC(=O)c3ccccc3NC(C)=O)CC[C@H](OC)[C@@]34[C@@H]2C[C@@H]([C@@H]13)[C@@]1(O)C[C@H](OC)[C@H]2C[C@@H]4[C@]1(O)[C@H]2OC,Potency,[1],inactive
same,Potency,[2],inactive
COC1C(O)C(C)OC(OC2C(CO)O[C@@H](O[C@@H]3CC4CCC5C(CC[C@]6(C)[C@@H](C7=CC(=O)OC7)CC[C@]56O)[C@@]4(C)[C@H](O)C3)C(O)C2O)C1O (stereo not given in full),Potency,[1],inactive
same,Potency,[2],inactive
